The text below walks through data of the supplement of paper PMC6555819.

In the assay the test system is VDR:RXRa (NR concentration 270 nM, RXRa partner concentration 90 nM). Kind of assay: PBM binding z-score (relative to random genomic background probes); higher = stronger binding; sequences stand for … in GC…GCGATTGACAGCGTAGAATGAAGG
As for the experimental part: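 Protein-binding microarray (Agilent 4x180K custom design, double-stranded 60-nt probes: 5' GC cap, 34-nt variable region, 24-nt constant primer region; full probe sequence given). Purified or IVT nuclear receptor:RXRα heterodimers (3:1 NR:RXRα, mostly 270:90 nM) or homodimers were incubated for 1 h in PBS with 2% milk and no ligand, then detected with Alexa488 antibodies. Fluorescence from o1-orientation probes (~5 replicates averaged) was converted to z-scores against 500 random hg19 background probes. Variable regions are seed direct-repeat (DR0–DR5) sites, all their single-nucleotide variants and half-site ablations.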
Sequence CCAGACAGGTGAGAAGGTAACCCAGCCTCGATTA yielded a PBM binding z-score of -0.04.

Sequence CCTGCTAGGTCAATGGTGAGCTAAAGCAGCTCGC yielded a PBM binding z-score of 0.217.

TTACCAACGTGAAAGGTCGTTGATGCACGCCTTG: the PBM binding z-score was 1.74.

For the sequence GGAACGAGGGCAAGTTGATAGTAGAGTTTGATGG, the PBM binding z-score worked out at 1.34.

The sequence CCTCGGAGGACAACAGCAGGTCAGAGCTGCCAGA registered a PBM binding z-score of 0.333.

Turning to CCTCACGGGTCAAGGTTATAGCACGGGTGGTACG, the PBM binding z-score stood at 3.18.

The sequence CATACAGGGTCAGTTAGGCCAGAGTAGGGACGGC registered a PBM binding z-score of 3.05.

Sequence GCATATAGGTAATACAAGGAGAAAGTCCGATTGT came in with a PBM binding z-score of -0.177.

Regarding TCTCGGAGGACACGAAGGTAAGAGCTTTCCAGAG, the PBM binding z-score is -0.386.

For the sequence TCTAGTTGGTCAAAGGTCACTCACTCGAAATGCG, the PBM binding z-score came out at 4.92.

In turn, TTACCAAGGTGAAAAGTCGTTGATGCACGCCTTG gave a PBM binding z-score of 0.0875.

TGAATAAGGTTAAAGATCAGGGAACGTGGCGTCG showed a PBM binding z-score of 1.37.

In turn, TCGAGTAGGTTACGAATGGGGCATTCAGCTTTCT came in with a PBM binding z-score of -0.137.

TCATATCGGTAAAGGTGAAAGTCGAACGATATGA displayed a PBM binding z-score of 0.691.

For the sequence CCGAGTAGGTTATAGGGCATTCAGGCAACGGTGA, the PBM binding z-score came out at 0.402.

As for CCTAGCAGGCCAATCTGTGTCACTCAAGGCTTGA, the PBM binding z-score is -0.331.

CGAACGAGGGGATGAGTTGATAGCAAATGCCGAT registered a PBM binding z-score of -0.189.

On to TCATATTGGTAAACAGGTGAAAGTCCGTAAGTTA, for which the PBM binding z-score came out at 1.08.

As for CGTCAAAGTTCAAGATAACGTAACAGAAAGCAGC, the PBM binding z-score is 3.2.

Take ACTTACGGGTCAACGAGGTTATAGAACGCGTATA: the PBM binding z-score came out at 7.78.

Consider ATATGTAGGTAATCGGGTCATTCAGTTTGCGCAT, for which the PBM binding z-score was found to be 4.7.

As for ATCGAAAGGTCGACGAGGTGACTATACACCGTTT, the PBM binding z-score came out at 5.95.

For ATCTCTAGGTAAAGATAGTTAAGTGAATGCAAAT, the PBM binding z-score worked out at 0.487.

The sequence CCTATTGGGCCATTCAGAGGTCATTGATCATATG yielded a PBM binding z-score of 3.98.

In the case of ACTTACGGGTCAACGAGGTTATAGTACGCGTATA, the PBM binding z-score amounted to 7.78.

In turn, CGAACTAGGTCAGAACAGGAAAGTGAAGGATGAT gave a PBM binding z-score of 0.0955.

CGTCAAGGTTCAACTAAGGTAACGTAAAGCACGC gave a PBM binding z-score of 3.94.

Sequence CCCCGGAGGACAACAGGAGGTCAGAGCTGCCAGA displayed a PBM binding z-score of 1.91.

In the case of TGAATGAGGGTAAAGATCAGGGAACGTGGCGTCG, the PBM binding z-score was -0.0441.

Regarding TCCAGTAGGTTAGTCGGGGCATTCAGCCAACATA, the PBM binding z-score turned out to be 2.47.

CTCGAAAGGTCGTGCTCAGGTGAGTTTACCAAAC registered a PBM binding z-score of 3.98.

In turn, CGAACGAGGGCATGCGTTGATAGCAAATGCCGAT returned a PBM binding z-score of 0.672.

Sequence ACTTACGGGTCAACGAGGTTATAGGACGCGTATA registered a PBM binding z-score of 7.69.

As for CGAACTAGTTCAGAACAGGACAGTGAAGGATGAT, the PBM binding z-score is -0.0284.

CCGACTGGGGCAAAGGTTACTATACTCAGTACGA had a PBM binding z-score of 1.12.

Sequence CGAACTAGGTCAGAACTGGACAGTGAAGGATGAT displayed a PBM binding z-score of 0.181.

The sequence AGAATGAGGTTACCAAAGATTAGGGAAACGCTTG returned a PBM binding z-score of 1.05.

Turning to CAAACTAGGTCAAAGGTCTAAGTCGAGCCAACCA, the PBM binding z-score was 2.98.

In turn, TCGAGTAGGTTAATCGGGGCATTCAGCCAACATA registered a PBM binding z-score of 3.59.

As for ATCTGTAGGTAACCAAGTTCAGTGAATGCCGAAC, the PBM binding z-score was 4.63.
